# Hit rate of the full screen: of about 310,000 compounds, about 14,000 (4.5%) showed an effect of 50% or more. Effects have a minus sign here. The list comes from a sample in which strong results are over-represented; it also holds similar structures and randomly drawn compounds.
# Target: human ether-à-go-go-related gene (hERG) potassium channel (human, UniProt Q12809)
# Experiment: primary screen, population patch clamp on CHO cells stably expressing hERG; higher = less effect of the substance
# 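Also: peak tail current of the secondary pulse compared with the same well before compound.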
# Sequence of human ether-à-go-go-related gene (hERG) potassium channel (Q12809 whole entry, looked up): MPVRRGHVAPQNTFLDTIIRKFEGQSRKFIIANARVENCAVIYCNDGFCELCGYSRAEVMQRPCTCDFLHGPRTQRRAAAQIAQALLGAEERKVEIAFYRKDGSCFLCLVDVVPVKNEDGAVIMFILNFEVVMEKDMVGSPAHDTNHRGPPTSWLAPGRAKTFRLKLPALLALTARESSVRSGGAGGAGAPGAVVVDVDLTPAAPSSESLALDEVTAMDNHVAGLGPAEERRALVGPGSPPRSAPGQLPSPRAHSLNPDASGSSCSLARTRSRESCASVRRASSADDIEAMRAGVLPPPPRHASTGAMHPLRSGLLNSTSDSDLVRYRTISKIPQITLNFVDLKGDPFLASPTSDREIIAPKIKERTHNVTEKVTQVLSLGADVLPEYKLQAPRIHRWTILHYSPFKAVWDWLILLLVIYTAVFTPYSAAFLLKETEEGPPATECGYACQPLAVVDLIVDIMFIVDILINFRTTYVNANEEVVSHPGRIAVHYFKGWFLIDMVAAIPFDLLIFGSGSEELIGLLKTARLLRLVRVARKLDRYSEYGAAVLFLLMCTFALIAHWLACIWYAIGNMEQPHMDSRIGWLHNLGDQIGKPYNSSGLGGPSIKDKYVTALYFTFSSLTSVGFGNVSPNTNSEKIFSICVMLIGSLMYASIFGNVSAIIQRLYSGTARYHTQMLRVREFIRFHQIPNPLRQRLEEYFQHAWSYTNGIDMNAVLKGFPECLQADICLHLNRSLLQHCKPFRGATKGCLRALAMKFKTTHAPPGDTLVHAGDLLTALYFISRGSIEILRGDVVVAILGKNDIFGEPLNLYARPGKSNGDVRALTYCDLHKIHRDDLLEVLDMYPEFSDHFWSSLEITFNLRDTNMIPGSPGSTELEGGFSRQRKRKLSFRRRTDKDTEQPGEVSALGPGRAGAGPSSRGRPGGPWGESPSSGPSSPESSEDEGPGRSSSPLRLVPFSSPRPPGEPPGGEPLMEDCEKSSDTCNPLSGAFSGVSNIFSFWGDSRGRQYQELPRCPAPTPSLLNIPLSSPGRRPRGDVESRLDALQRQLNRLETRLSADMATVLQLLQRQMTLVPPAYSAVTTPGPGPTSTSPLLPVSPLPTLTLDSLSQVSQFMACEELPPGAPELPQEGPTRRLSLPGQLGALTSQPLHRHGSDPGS
row,SMILES,"hERG current change (%, negative = inhibition) at 10uM"
1,Cc1ccc(F)cc1NC(=O)N1CCN(c2ccnc3cc(Cl)ccc23)CC1,-67%
2,CSc1ccccc1C(=O)N1CCC2(CC1)CC(=O)c1ccccc1O2,-61%
3,CN1CCN(c2oc(/C=C/c3ccccc3)nc2C#N)CC1,-53.7%
4,Fc1cccc(Cc2noc(CN3CCC(c4ccncc4)CC3)n2)c1,-21.4%
5,CCOc1ccc(CCNC(=O)c2cccnc2N2CCCC2)cc1OCC,13.2%
6,Cc1oc(-c2cccc(F)c2)nc1CN1CCCCC1CCn1cccn1 (centres unmarked),-73.1%
7,O=C1CCN(CCc2ccccc2)CCN1[C@H](CSc1ccccc1)c1ccccc1,-78.7%
8,CCN(CC)CCNC(=O)c1ccc(NC(=O)Cc2ccsc2)cc1,15.6%
9,COc1ccc(Cl)cc1NC(=O)NCC1CCN(Cc2ccccc2F)CC1,-37.7%
10,COc1ccc(CCNCCC(=O)Nc2c(C)cc(C)cc2C)cc1OC.Cl,-13.8%
11,CCN(CC(=O)NCc1ccc(Cl)cc1)C(=O)CSc1ccccc1,-65.6%
12,COc1cc(OC)cc(C(=O)N2CCC(N3CCCCCC3)CC2)c1,-5.77%
13,CCn1c(SCC(=O)Nc2ccccc2C(=O)OC)nnc1-c1cccc(C)c1,-36.2%
14,O=C(COc1ccc(-n2cnnn2)cc1)Nc1ccc(F)c(F)c1F,5.48%
15,CC(C)C[C@@H](CN=[N+]=[N-])N1CCN(CC(C)C)CCC1=O,-3.55%
16,CN(C)S(=O)(=O)N1CCC(Oc2ccc(C(=O)N3CCCCCCC3)cc2)CC1,10.9%
17,CC1CCCCC1NC(=O)CCN1C(=O)C2C3C=CC(C3)C2C1=O (centres unmarked),13%
18,COC(=O)c1sccc1S(=O)(=O)N1CCCC(N(C)CCc2ccccn2)C1 (centres unmarked),-22.7%
19,COc1ccccc1C(=O)Nc1ccccc1N1CCN(S(C)(=O)=O)CC1,-62%
20,C/C=C/Cn1c(N2CCCCCC2)nc2c1c(=O)[nH]c(=O)n2C,-5.14%
21,CCO[C@@H]1OC(C(=O)O)=C[C@H](c2cn(C(C)=O)c3ccccc23)[C@H]1CCCO,13.7%
22,CCC(=O)NC(c1cccs1)c1cc([N+](=O)[O-])c2cccnc2c1O (centres unmarked),15%
23,O=[N+]([O-])c1cc(C(F)(F)F)ccc1N1CCN(S(=O)(=O)c2ccc3ccccc3c2)CC1,9.11%

row,SMILES,"hERG current change (%, negative = inhibition) at 10uM"
1,Cc1c(NC(=O)c2ccco2)cccc1-c1nc2cccnc2s1,-45.8%
2,CN(C)C(=O)CCC(=O)N1CCCC(N2CCN(c3cccc(C(F)(F)F)c3)CC2)C1 (centres unmarked),-12.3%
3,O=c1[nH]c(=O)n(Cc2ccccc2)c(O)c1C=NCCCn1ccnc1,1.23%
4,COc1ccc(C(=O)c2ccsc2N)cc1,3.5%
5,O=C(N/N=C/c1ccc[nH]1)c1ccccc1[N+](=O)[O-],19.9%
6,CNC1=C([N+](=O)[O-])CC([N+](=O)[O-])=C(N2CCNCC2)N1C,8.57%
7,[Br-].c1ccc(-c2cn(-c3ccccc3)c3[n+]2CCS3)cc1,-5.74%
8,Cc1c(N)cccc1-n1cccc1,16.2%
9,O=C(CSc1ncccn1)NCc1ccc2c(c1)OCO2,11.9%
10,Cn1nc(NC(=O)C2CCC2C(=O)O)c2c(F)cccc21 (centres unmarked),-0.347%
11,CCCCOC(=O)c1cc(=O)[nH]c2ccc(C)cc12,5.6%
12,CCCc1nn(C)c2c(=O)[nH]c(-c3cc(S(=O)(=O)N(CCO)CCO)ccc3OCC)nc12,0.59%
13,C/C(Cn1nc([N+](=O)[O-])cc1C)=N\NC(=O)COc1ccc(Cl)cc1Cl,-66.3%
14,CCn1c(SCC(=O)N2CCN(c3ccccc3)CC2)nnc1-c1c[nH]c2ccccc12,-53.6%
15,Cc1cccc(C(=O)NCc2nnc3c4ccccc4c(-c4ccccc4)nn23)c1,-4.14%
16,CCn1ncc([C@@H]2C[C@H]3CN(Cc4ccccc4C)C(=O)[C@]34CCCN24)c1C,17.7%
17,CCOC(=O)C1CCCN(C(=O)COc2ccc(N(C)S(=O)(=O)c3ccc(F)cc3)cc2)C1 (centres unmarked),-66.5%
18,CCCCn1c(=O)[nH]c(=O)c2c1nc(COc1ccc(C#N)cc1)n2CCC,-57.2%
19,CCCCN(C(=S)Nc1cccc(SC)c1)C1CCN(C(C)=O)CC1,-28.9%
20,COc1ccc(N2CCN(CCNC(=O)C3CCN(S(=O)(=O)c4cccs4)CC3)CC2)cc1,-50.7%
21,Cc1oc(-c2ccccc2F)nc1CN1CCC(C(=O)NC2CC2)CC1,-34.3%
22,COc1ccccc1N1CCN(CC(O)COc2cccc3ccccc23)CC1.Cl (centres unmarked),-68.3%
23,COc1ccccc1C(=O)NCCC(=O)NC(C)c1ccc(-n2ccnc2)cc1 (centres unmarked),-17.1%

row,SMILES,"hERG current change (%, negative = inhibition) at 10uM"
1,CN(C)Cc1nc2ccccc2c(=O)n1CC(=O)Nc1cccc(S(=O)(=O)N2CCOCC2)c1,-14.4%
2,CN(CCc1ccccc1)c1ccc([N+](=O)[O-])cn1,2.08%
3,O=C1CN(C(=O)CSc2nc(-c3ccc(Cl)cc3)cs2)c2ccccc2N1,13.9%
4,COc1ccc(CC(=O)Nc2nc3n(n2)C(c2ccccc2)CC(=O)N3)cc1OC (centres unmarked),5.18%
5,Cc1ccc(-n2cc(C(=O)c3ccccc3O)cn2)cc1,19.8%
6,COc1ccc2cc(C(c3nnnn3C3CCCCC3)N3CCCCCC3)c3nnnn3c2c1 (centres unmarked),4.6%
7,Cn1cc(CN2CCN(Cc3ccccc3)C(CCO)C2)c(-c2ccccc2)n1 (centres unmarked),-37.9%
8,O=C(COC(=O)CNC(=O)c1ccc(F)cc1)Nc1cccc(S(=O)(=O)N2CCCC2)c1,-12%
9,CCNC(=O)COC(=O)C1CCC(=O)N(c2ccc(OC)cc2)C1c1ccc(OC)cc1 (centres unmarked),-32.2%
10,N#Cc1ccc(CN2CCN(CC(=O)NCCc3ccc(Cl)cc3Cl)CC2)cc1,-68.8%
11,Cc1ccc(CN(C(=O)c2cc(=O)c3cc(C)cc(C)c3o2)C2CCS(=O)(=O)C2)cc1 (centres unmarked),-32.1%
12,C=CCn1c(SCC(=O)NCC(c2ccccc2)N(C)C)nnc1C1CCCCC1 (centres unmarked),8.62%
13,Cc1cc(N)ccc1N=Nc1c(C)n(C)n(-c2ccccc2)c1=O,-5.57%
14,CCCCN(CC)Cc1ccc(CNC(=S)Nc2ccc(C)cc2Cl)o1,-32.1%
15,O=C(NCCCn1ccnc1)C(=O)NCC(c1ccco1)N1CCN(c2ccccc2)CC1 (centres unmarked),1.01%
16,COc1ccc(-c2cc(=O)oc3c(C)c(OC(C)C(=O)N4C[C@H]5C[C@@H](C4)c4cccc(=O)n4C5)ccc23)cc1 (some centres unmarked),-47.2%
17,CC1=NN(C(=O)c2ccc(Cn3cc([N+](=O)[O-])cn3)cc2)C(O)(C(F)(F)F)C1 (centres unmarked),-21.1%
18,CCOC(=O)c1cn(CC)c2ccc(S(=O)(=O)N3CC(C)CC(C)C3)cc2c1=O (centres unmarked),-21.7%
19,COc1ccc(C(=O)N/C(=C/c2ccc(Cl)cc2)C(=O)NCc2ccncc2)cc1,-65.4%
20,CCNS(=O)(=O)c1ccc(Br)c(OC)c1,10.4%
21,OCCCc1cn(-c2ccccc2)c2ccccc12,7.41%
22,O=C(CN1CCN(C(=O)c2ccco2)CC1)Nc1cccc(S(=O)(=O)N2CCCC2)c1,-16.2%
23,Cc1ccc(C)c(N2CCN(C(=O)CCS(=O)(=O)c3cccc4nonc34)CC2)c1,-25.4%

row,SMILES,"hERG current change (%, negative = inhibition) at 10uM"
1,CC(C)n1ncc2c(C(=O)N3CCN(Cc4ccc(Br)s4)CC3)cc(C3CC3)nc21,-4.36%
2,Cc1ccc(OCC(O)CNS(=O)(=O)c2ccccc2C(=O)N2CCCCC2)cc1 (centres unmarked),-13.9%
3,CC(=O)Nc1ncc(Cc2cc(Cl)ccc2Cl)s1,-1.4%
4,CSc1ccccc1NC(=O)CN(Cc1ccccc1)S(C)(=O)=O,4.1%
5,O=C(O)c1cccnc1Nc1ccc(Cl)cc1,25%
6,COc1ccc(/C=C/C(=O)NCCOc2ccc(C)cc2)cc1,6.3%
7,O=C(Nc1ccc(C(=O)O)cc1)/C(=C/c1ccc2c(c1)OCO2)NC(=O)c1cccc(Br)c1,7.25%
8,CCOC(=O)N1CCN(C(=O)c2cc(COc3ccc(F)cc3F)on2)CC1,-17.1%
9,CCOc1ccc2nc(NS(=O)(=O)c3cccs3)sc2c1,20.8%
10,CCCc1c(C(=O)NNc2cc(C(F)(F)F)ccc2Cl)cnn1-c1ccccc1,0.78%
11,Cn1nc(-c2ccc(C(=O)NC3CCCCC3)cc2)c2ccccc2c1=O,-52.4%
12,CC1CC(C)CN(CCCNC(=O)C2CCCN(S(=O)(=O)N3CC(C)CC(C)C3)C2)C1 (centres unmarked),-61%
13,Cc1sc2ncnc(N3CCC(C(=O)Nc4cc(Cl)ccc4Cl)CC3)c2c1C,4.42%
14,CC(OC(=O)c1ccc2c(c1)C(=O)N(Cc1ccncc1)C2=O)C(=O)Nc1cccc(Cl)c1Cl (centres unmarked),-11.1%
15,Cc1ccc(C)c(NC(=S)NC(C)C(c2cccs2)N2CCOCC2)c1 (centres unmarked),8.4%
16,NNC(=O)c1ccc(COc2ccc3c(c2)CCC3)o1,0.852%
17,CC(C)(C)NC(=O)c1ccc(NC(=O)c2ccccc2-c2ccccc2C(=O)O)cc1,25.2%
18,O=C(CSc1nc2ccccc2c(=O)n1CCCC(=O)N1CCCC1)NCc1ccco1,-62.4%
19,Cc1cc(N/N=C/c2ccc(O)cc2O)c2ccccc2n1,4.97%
20,Cn1c(=O)[nH]c(=O)c2c1nc(SCCN1CCCCC1)n2Cc1ccccc1,-78.9%
21,Cn1c2ccccc2c2cnn(CC(=O)NCCCN3CCN(c4ccccc4F)CC3)c(=O)c21,-76.3%
22,O=C(N/N=C/c1cccc2ccccc12)c1cccs1,20.7%
23,Cc1[nH]c(C)c2c(=O)[nH]ncc12,16.6%
